High-throughput results from PubChem BioAssay.
ssDAF12 agonist – S. stercoralis DAF-12 activation, primary screen; AID 652126; 370,000 compounds, 1% hits; activation, % at 6.8 µM; HEK293 ssDAF-12/GRIP1 lit1-tk-luc reporter, luminescence; % of 3 µM dafachronic acid response;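 active = activation above the mean over all tested compounds plus 3 SD, cut at about 0.9% in these data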;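 also: 0% = DMSO-only wells and 100% = 3 µM delta7-dafachronic acid wells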
DAX1 inh-1 – blocks DAX1 repression of SF-1 activated StAR promoter; HEK293T StAR-luciferase reporter, SF-1/DAX-1 repression relief; inhibition, % at 6.8 µM; 370,000 compounds, 1.1% hits; AID 652010;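 active = inhibition above the mean over all tested compounds plus 3 SD, cut at about 3.6% in these data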;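 also: 0% = DAX-1 cells with DMSO and 100% = cells lacking DAX-1 with DMSO; higher inhibition means more luminescence from relief of DAX-1 repression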
hcDAF12 agonist – H. contortus DAF-12 activation, primary screen. HEK293 hcDAF-12 lit1-tk-luc reporter, luminescence; 0% DMSO, 100% Δ7-dafachronic acid. activation, % at 6.8 µM. 370,000 compounds, 1.4% hits;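 active = activation above the mean of all tested compounds plus 3 SD, cut at about 5.5% in these data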;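 also: 100% = response to 3 µM Δ7-dafachronic acid high control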
hgDAF-12 ag – hgDAF-12 agonism, primary luciferase screen; HEK293 GAL4-hgDAF12 UAS-luciferase reporter, agonist luminescence; normalized to butyrate control; activation, % at 6.8 µM; 370,000 compounds, 1.8% hits; AID 687014;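 active = activation above a cutoff set at the mean of all screened compounds plus 3 SD, cut at about 10% in these data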;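 also: 0% = DMSO wells and 100% = sodium butyrate wells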
DAX1 inh-2 – inhibitors of human orphan nuclear receptor DAX1 (NR0B1) | P51843 | HEK293 Gal4-DAX1 luciferase reporter, luminescence | inhibition, % at 6.75 µM | 340,000 compounds, 0.99% hits;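 active = inhibition above the mean over all tested compounds plus 3 SD, cut at about 4.2% in these data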;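 also: 0% = DAX1-transfected cells with DMSO and 100% = empty-vector control cells with DMSO; inhibition shows as a rise in luminescence from relieved DAX1 repression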
Target sequence (P51843 207-470 limits assumed): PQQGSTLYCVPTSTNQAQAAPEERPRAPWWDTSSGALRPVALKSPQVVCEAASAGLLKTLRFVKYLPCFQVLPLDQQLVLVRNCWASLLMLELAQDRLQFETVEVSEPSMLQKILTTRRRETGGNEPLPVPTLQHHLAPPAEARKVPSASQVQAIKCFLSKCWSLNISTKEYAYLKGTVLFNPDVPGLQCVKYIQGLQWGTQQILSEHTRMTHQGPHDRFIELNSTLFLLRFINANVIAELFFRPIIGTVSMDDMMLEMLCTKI
Active calls of the source: *; · = no result shown. Most compounds without a hit are left out; they make up all but 4.1% or so of the library.

SMILES	ssDAF12 agonist	DAX1 inh-1	hcDAF12 agonist	hgDAF-12 ag	DAX1 inh-2
CCOC(=O)c1sc2nc3c(SCCC#N)cc(C(=O)c4cc(F)ccc4O)cn3c(=O)c2c1C	1.5*	1	4	4	0
Cc1nc2ccc(NC(=O)Cc3c(F)cccc3Cl)cc2s1	-1	2	1	11*	3
COC(=O)C1CN(Cc2ccccc2)CCS(=O)(=O)N1Cc1cn(Cc2cccc(Cl)c2)nn1 (stereo not given)	-2	-2	0	1	·
O=C(Nc1ccc2oc(-c3ccncc3)nc2c1)c1ccc2c(c1)OCCO2	-3	0	-2	0	5.7*
COc1ccc(C2Nc3ccccc3C(=O)N2Cc2ccc(C)o2)cc1COc1c(C)cccc1C (stereo not given)	-2	·	1	0	·
CCN(Cc1ccccc1)S(=O)(=O)c1cc(C(=O)NC2CCCCCC2)ccc1OC	-2	-1	0	-4	-2
Cc1cccc(NC(=O)c2cc3ccccc3oc2=O)c1	0	1	4	11*	4.3*
COc1ccc2oc(=O)c(C(=O)Nc3cccc(C)c3)cc2c1	-1	1	0	6	0
CC(=O)N1CCc2cc(S(=O)(=O)NCCC(=O)N(C)Cc3ccccc3F)ccc21	-1	0	-3	-3	·
CSc1ccccc1NC(=O)c1cc(C(C)C)on1	0	1	6.4*	5	1
COc1ccc(NC(=S)NC(=O)C2CCCCC2)cc1	-1	3.8*	1	4	2
O=C(NC1CCCC1)c1ccc2nc[nH]c2c1	-1	0	-1	-2	2
CCN(CC)CCOC(=O)c1ccc(NC(=O)/C=C/c2cccs2)cc1	-2	0	1	-1	0
Cc1cccc(-n2c(Cc3cc(=O)[nH]c(=O)[nH]3)nnc2SCC(=O)N2CCc3ccccc32)c1	-1	0	6.2*	3	1
O=C1c2cccc3cccc(c23)C(=O)N1c1ccccc1Cl	-1	-1	-3	-4	-1
CSc1nnc2c(n1)C[C@H](c1ccccc1)[C@@H](C)[C@@H](C(=O)N1CCCC1)C2	-2	0	-2	-3	·
COC(=O)[C@]12C[C@H](CC(=O)N3CCN(C(=O)C4CC4)CC3)C(=O)N(Cc3ccccc3)C1=C[C@H](C1CCCC1)O[C@@H]2C	-1	0	-1	-3	·
CC(C)C[C@H]1CNC(=S)N1C[C@H]1CCCN1C[C@H](Cc1ccccc1)N1C[C@H](Cc2ccc(O)cc2)N(CC2CCCCC2)C1=S	-1	3.8*	0	1	·
Cc1ccc(C2c3c(n[nH]c3C(C)C)C(=O)N2c2ccccc2)cc1 (stereo not given)	-1	0	-1	-2	·
O=S1(=O)c2ccc(N3CC[C@@H](O)C3)cc2O[C@H]2CCN1C2	0	-1	-2	3	·
C[C@@H]1CN([C@@H](C)CO)C(=O)c2cc(-c3cccnc3)cnc2O[C@H]1CN(C)C(=O)c1cccc(F)c1	0	0	0	0	6.5*
CN(Cc1nc2ccccc2c(=O)[nH]1)C(=O)c1cccc(S(=O)(=O)N2CCCC2)c1	-1	3.7*	-1	2	1
COc1ccc2[nH]c3c(c2c1)CCNC3=O	-2	0	1	11*	1
N=c1oc2ccc3ccccc3c2cc1-c1nc(-c2ccccc2)cs1	0	1	6.2*	1	1
COC(=O)c1cccc(Cn2ccc3ccc(-c4ccc5ccn(C(=O)C6CC6)c5c4)cc32)c1	-1	0	-1	-4	·
SMILES	ssDAF12 agonist	DAX1 inh-1	hcDAF12 agonist	hgDAF-12 ag	DAX1 inh-2
Cc1[nH]c2ccccc2c1CC(=O)Nc1ccc(Nc2cccnc2)c(-c2ccc(C(C)(C)C)cc2)c1	0	0	2	1	·
Cc1occc1C(=O)Nc1ccc(Br)cc1F	0	1	2	12*	2
O=c1c(-c2c(O)cc(O)c3c(=O)cc(-c4ccc(O)cc4)oc23)c(-c2ccc(O)cc2)oc2cc(O)cc(O)c12	-1	-1	-2	-3	2
Cc1cc(NC(=O)CSc2ccc(-c3cccc([N+](=O)[O-])c3)nn2)no1	0	4.0*	2	-2	0
COc1cc(/C=N/N(c2ccccc2)c2ccccc2)ccc1O	0	0	0	1	1
O=C(NCc1cccc2ccccc12)C1CCCN(c2nc3ccccc3o2)C1 (stereo not given)	-1	0	1	-1	·
CS(=O)(=O)Nc1ccc(-c2cnc3cccnn23)cc1	-1	-1	1	12*	·
O=C(COC(=O)CCCC1=NS(=O)(=O)c2ccccc2N1)Nc1ccc(Br)cc1	-1	4.1*	-2	-2	-1
CS(=O)(=O)N1c2ccccc2C[C@H]1Cc1cc2ccccc2o1	0	·	1	1	·
COc1ccc(C2CC(=O)C(c3ccc([N+](=O)[O-])cc3)=CN2Cc2ccccc2)cc1 (stereo not given)	-1	-3	-2	-2	·
O=C(COC(=O)c1cccnc1)Nc1cccc2ccccc12	0	0	0	0	4.5*
O=C(NCCCn1cccn1)c1cc(COc2ccccc2)on1	0	3	2	8	4.2*
O=C(O)c1cccc(-c2csc(C(O)c3ccc(F)cc3)n2)c1 (stereo not given)	0	4.2*	2	6	·
Cc1cccc(NC(=O)c2ccc3c(c2)OCCO3)c1C	0	2	4	12*	0
c1cncc(-c2csc(-c3cccnc3)n2)c1	-1	-1	1	6	4.7*
O=C(NC1CCCC1)C1C(c2ccc(C(F)(F)F)cc2)=Nc2ccccc2N1C(=O)c1ccco1 (stereo not given)	0	1	5.6*	6	·
CN(C)CCCNC(=O)CC1C[C@H](C(=O)N2CCOCC2)[C@@]2(CCC3CCCC3)c3[nH]c4ccccc4c3CCN2C1=O (stereo not given in full)	0	3.7*	0	2	4.3*
CCN(CC)C(=O)CC[C@@H]1CC[C@]2(CCCN(Cc3ccncc3)C2)O1	0	0	-2	1	·
O=C(C(=O)N1CCC(CNS(=O)(=O)c2ccc(OC(F)(F)F)cc2)CC1)c1cc2ccccc2o1	-1	-1	-2	0	·
CCNC(=S)N/N=C/c1cc(C)n(-c2ccc(Cl)cc2)c1C	-1	1	2	11*	0
c1ccc(CCc2nc3ccccc3[nH]2)cc1	0	1	2	13*	0
CC(=O)Nc1ccc(-c2ccc3nnc(C)n3n2)cc1	-2	0	1	-3	5.1*
COc1ccc(-c2nnc(N(C)C(=O)C3CCCO3)s2)cc1 (stereo not given)	0	1	3	13*	1
CC(C)c1cc(C(=O)NCCc2ccccc2)no1	1	3	5	6	7.4*
Cc1ccc(-n2c(SCc3nc4ccccc4[nH]3)nnc2-c2ccccn2)cc1	-1	0	-3	-1	·
COc1cccc(C(=O)Nc2nnc(C3CCCO3)s2)c1 (stereo not given)	1.0*	2	2	9	2
COc1ccc(C(=O)Nc2ccc3c(c2)C(=O)N(C)[C@H]2CC[C@H](CC(=O)NCC4CC4)O[C@@H]2CO3)cc1	-1	1	-1	1	·
COC(=O)C1=C(C)N(Cc2cccc(C(F)(F)F)c2)C(=NCc2ccc(OC)cc2)NC1c1cccc(C(F)(F)F)c1 (stereo not given)	-1	0	-2	1	·
